High-throughput results from PubChem.
PLK1 PBD inh – PLK1 (human) polo-box domain binding inhibition; P53350; Plk1 PBD binding of FITC phosphopeptide, fluorescence polarization; Potency, µM, inactives show max response, negative = inhibition, most hits filed as inhibitors; 360,000 tested, 2.8% active; note: potency is the fitted concentration of half-maximal effect; series mostly up to about 57 µM; nearly all actives have a fitted effect of over 65% in size
Target sequence (P53350 whole entry, looked up, the tested form may be a part): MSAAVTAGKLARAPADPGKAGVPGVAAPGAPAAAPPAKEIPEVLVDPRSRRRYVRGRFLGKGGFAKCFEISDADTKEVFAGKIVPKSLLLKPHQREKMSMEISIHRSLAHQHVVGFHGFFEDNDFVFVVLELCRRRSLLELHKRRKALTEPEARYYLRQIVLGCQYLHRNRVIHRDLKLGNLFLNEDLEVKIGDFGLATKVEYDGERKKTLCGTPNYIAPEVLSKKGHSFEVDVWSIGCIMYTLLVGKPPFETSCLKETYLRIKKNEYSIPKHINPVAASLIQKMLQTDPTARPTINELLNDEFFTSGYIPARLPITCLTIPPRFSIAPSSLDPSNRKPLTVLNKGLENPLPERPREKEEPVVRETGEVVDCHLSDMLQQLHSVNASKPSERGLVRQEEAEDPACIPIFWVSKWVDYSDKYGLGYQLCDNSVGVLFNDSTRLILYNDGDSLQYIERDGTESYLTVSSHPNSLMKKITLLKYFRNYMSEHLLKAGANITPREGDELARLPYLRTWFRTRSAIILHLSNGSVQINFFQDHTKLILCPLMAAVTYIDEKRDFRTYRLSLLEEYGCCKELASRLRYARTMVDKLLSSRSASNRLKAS
Mm-Cpn inhibitor – blocks the Methanococcus maripaludis chaperonin Mm-Cpn; Potency, µM (top dose mostly 76.9 µM), for inactives: at the highest dose activity, negative = inhibition, actives largely listed as inhibitors; 330,000 tested, 0.031% active; purified Mm-Cpn ATPase, ADP Transcreener TR-FRET; note: potency is the fitted concentration of half-maximal effect; nearly all actives have a fitted effect of over 80% in size
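25 nM Mm-CPN + cpd, 10 min 37°C; + 10 uM ATP, 30 min 37°C; buffer 30 mM Tris pH 7.4, 100 mM KCl, 5 mM MgCl2, 1 mM DTT; Transcreener ADP HTRF detection 30 min RT.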
CCT chaperon mod – modulators of cytosolic chaperonin (CCT/TRiC) activity; purified chaperonin ATPase assay, HTRF ADP detection, 30 min; activity change, % (concentration not given with the values), hits read low; 360,000 tested, 0.3% active; in the data active = activity change below about -30%
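ATPase activity: ADP formed was measured by HTRF Transcreener (665/615 nm ratio) after 30 min at 37 deg C with 10 uM ATP. Compounds screened at one 76 uM concentration against 40 or 20 nM TRiC in Tris pH 7.4/KCl/MgCl2/DTT buffer.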
G9a block – G9a (human) methyltransferase inhibition. 350,000 tested, 8.8% active. Potency, µM (titrated, usually from 102 µM), for inactives: at the top dose activity, negative = inhibition, actives largely listed as inhibitors. Q96KQ7. G9a H3K9 monomethylation, AlphaScreen, 2 h; note: potency is the fitted concentration of half-maximal effect; nearly all actives have a fitted effect of over 75% in size
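Compounds were preincubated with 20 nM G9a for 15 min, after which biotinylated H3K9 peptide (500 nM) and SAM (20 uM) started a 2 h room-temperature reaction. Monomethylated product was quantified by antibody-based AlphaScreen chemiluminescence.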
VDR inh – blocks the human vitamin D receptor | P11473 | VDR-SRC2-3 peptide fluorescence polarization, 2 h | Potency, µM, without a hit: max response, negative = inhibition, hits mostly inhibitors | 400,000 tested, 0.93% active | AID 504847; note: potency is the fitted concentration of half-maximal effect
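Signal is fluorescence polarization, reporting how far test compounds block the interaction of VDR with the SRC2-3 coregulator peptide after a 2 h room-temperature incubation.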
Sfp PPTase inh – Sfp phosphopantetheinyl transferase inhibition; Biochemical Sfp PPTase activity, qHTS; Q9F4F7; AID 1490; Potency, µM, inactives show largest response in the series, negative = inhibition, usual class: inhibitors; 310,000 tested, 3.5% active;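 note: the enzyme is Sfp with the accession as filed and its product quenches rhodamine fluorescence; potency is the fitted concentration of half-maximal effect; 0% = enzyme reaction without inhibitor and -100% = no enzyme wells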
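Step 1, compound plus 15 nM Sfp-PPTase, 15 min, room temperature. Step 2, add rhodamine-CoA (5 uM) and BHQ-2-YbbR (12.5 uM). Step 3, read 525/598 nm fluorescence at 0 and 30 min.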
Active calls of the source: *; ? = inconclusive; · = not tested or not shown; [ ] = remark or other dose. Compounds with a hit are over-represented: about 10% of the library has one in this group of screens. Unless noted, calls come from the whole dose curve; as a rule, active = well fitted curve in the direction sought with a large enough effect; inconclusive = small, poorly fitted or top-dose-only effect, or another doubt; inactive = no such curve, though single readings can be large; an effect the other way counts as inactive or inconclusive. Unless noted, % is set by controls: 0 for no effect and ±100 for the full control effect.

SMILES	PLK1 PBD inh	Mm-Cpn inhibitor	CCT chaperon mod	G9a block	VDR inh	Sfp PPTase inh
O=C(NC(=S)Nc1ccccc1O)c1cncc(Br)c1	-13%	·	2	·	-3%	·
CC1C(=O)N2CCCc3cc(S(=O)(=O)Nc4ccccc4C(N)=O)cc1c32 (configuration not stated)	-14%	-3%	-1	45µM*	-6%	·
CCN(CC)C(=O)C1CCN(c2ncnc3c2cnn3-c2ccc(C)cc2C)CC1	-10%	-1%	-3	-17%[59 µM]	-15%	56µM*
CCCOc1cccc(-c2cc(-c3n[nH]c(=S)n3CC)c3ccccc3n2)c1	-11%	-5%	1	-1%[0.0925 µM]	1%	-26%
COc1ccc(-n2c(=O)c3sc4ccccc4c3n(CC(=O)Nc3ccccc3F)c2=O)cc1	·	·	·	1%[59 µM]	-8%	·
COc1cc(C(=O)NCCNC(=O)c2cc(OC)c(C)c(OC)c2)cc(OC)c1C	-6%	-3%	-3	32µM*	-11%	25%
CCOC(=O)C(N)CSC1CC(=O)N(c2ccc(C(=O)OC)cc2)C1=O (configuration not stated)	-13%	0%	-3	8.9µM*	4%	-11%
CN(C)[C@@H]1CCC[C@@H]1OC(=O)C(c1ccccc1)c1ccccc1	0%	3%	1	13µM*	16%	?
CN(C)CCCN(C(=O)c1ccc(S(=O)(=O)N2CCCCCC2)cc1)c1nc2c(F)cc(F)cc2s1	1%	-4%	4	45µM*	-12%	·
CC(=O)Nc1ccc(S(=O)(=O)N2CCC(N3CCCCC3)CC2)cc1	-10%	0%	-2	-3%	24%	16%
COC(=O)c1ccc(CSc2nnc3n(Cc4ccccc4OC)c(=O)c4ccccc4n23)o1	-6%	0%	0	45µM*	2%	-23%
COc1ccc(/C=N/Nc2ccc(C(F)(F)F)cc2[N+](=O)[O-])cc1	0%	0%	0	3%[59 µM]	0%	8%
O=C(/C=C/c1ccccc1)CCN1CCOCC1	21µM*	·	-3	·	40µM*	·
Fc1ccccc1NC(=S)Nc1cccnc1	-13%	-2%	0	37%[12.7 µM]	4%	-1%
O=S(=O)(c1ccc2ccccc2c1)n1nc(-c2ccco2)nc1NCc1cccc(Cl)c1	·	·	·	-33%[59 µM]	-1%	·
CCCn1ccc2c(OCC(=O)Nc3ccc(F)cc3F)cccc2c1=O	·	·	·	-3%[59 µM]	18%	·
O=C(O)c1ccc(N2C(=O)CC(N3CCN(c4cccc(C(F)(F)F)c4)CC3)C2=O)cc1 (configuration not stated)	2%	0%	2	40µM*	-7%	12%
CCc1ccc2[nH]c(=O)c(CN(Cc3ccccc3)Cc3nnnn3Cc3ccco3)cc2c1	-12%	-21%	-1	10µM*	5%	18µM*
O=c1c(OC2OC(CO)C(O)C(O)C2OC2OC(CO)C(O)C(O)C2OC2OC(CO)C(O)C(O)C2O)c(-c2ccc(O)c(O)c2)oc2cc(O)cc(O)c12 (configuration not stated)	-14%	?	-3	?	-9%	-30%
CCOC(=O)c1c(NC(=O)C2=C(C)NC(=S)NC2c2ccc(C)cc2)sc(C)c1C (configuration not stated)	?	-14%	-2	6%[59 µM]	-23%	20µM*
O=C(CSc1ccc(-c2ccco2)nn1)c1cccc([N+](=O)[O-])c1	-24%	-2%	-2	10µM*	?	14µM*
Cc1cc(C(=O)CN2CCC(C)CC2)c(C)n1-c1ccccc1F	-10%	-1%	-1	50µM*	-11%	2%
Cc1cccc(OCC(=O)N2CCC(c3nc4ccccc4o3)CC2)c1C	·	·	·	2%[59 µM]	0%	·
COc1ccc(-c2cc(C(=O)Nc3cccc(O)c3)on2)cc1OC	·	·	·	14µM*	10%	·
NC(=S)N/N=C1/CCSc2ccc3ccccc3c21	?	?	0	45µM*	0%	6%
CC1(C(=O)NNC(=O)c2cccc([N+](=O)[O-])c2)CC1(Br)Br (configuration not stated)	-6%	-7%	-1	20µM*	-4%	-3%
Cc1ccc(CSc2nc3ccccc3c(=O)n2Cc2ccco2)cc1	27µM*	-8%	-1	-7%[59 µM]	-10%	-14%
Oc1[nH]c2c(Cl)cc(Cl)cc2c1N=NC(=S)NCC1CCCO1 (configuration not stated)	2%	0%	-40*	14%[59 µM]	-2%	17%
